From PubChem
G9a block – blocks human histone lysine methyltransferase G9a; Potency, µM (highest dose often 102 µM), for inactives: at the highest dose activity, negative = inhibition, most hits filed as inhibitors; G9a H3K9 monomethylation, AlphaScreen, 2 h; 8.8% of 350,000 active; also: % is scaled to controls: 0 for no effect and ±100 for the full control effect; nearly all actives have a fitted effect of over 75% in size
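Quantitative HTS format: methyltransferase activity on a biotin-tagged H3K9 peptide is measured by AlphaScreen, using a rabbit anti-monomethyl-H3K9 antibody with streptavidin donor and anti-IgG acceptor beads. Final levels are 20 nM enzyme, 500 nM peptide, 20 uM SAM; 2 h RT.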
PLK1 PBD inh – inhibitors of human PLK1 polo-box domain binding; P53350; 2.8% of 360,000 active; Potency, µM, without a hit: max response, negative = inhibition, hits mostly inhibitors; AID 720504; Plk1 PBD binding of FITC phosphopeptide, fluorescence polarization; also: series mostly up to about 57 µM; % is scaled to controls: 0 for no effect and ±100 for the full control effect; nearly all actives have a fitted effect of over 65% in size
HP1b chromo inh – blocks HP1-beta chromodomain binding to methylated histone tails; AlphaScreen HP1-beta / biotin-H3K9me3 peptide binding; Potency, µM (doses to about 114 µM), for the others: at the highest dose activity change, negative = inhibition, hits mostly inhibitors; 0.56% of 390,000 active; AID 540317; also: nearly all actives have a fitted effect of over 70% in size
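AlphaScreen: HP1-beta (50 nM) preformed 30 min with biotin-H3(1-18)K9me3 peptide (50 nM) in PBS pH 7.4, 0.01% Tween-20. Compound added for 30 min at RT, then streptavidin donor/nickel chelate acceptor beads (10 ug/mL) for 30 min.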
VDR inhibitor – inhibitors of human vitamin D receptor. Potency, µM, for the others: max response, negative = inhibition, usual class: inhibitors. VDR-SRC2-3 peptide fluorescence polarization, 2 h. P11473. 0.93% of 400,000 active; also: % is scaled to controls: 0 for no effect and ±100 for the full control effect
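Reagent solutions, kept cold and dark, are dispensed first; compounds are then pinned in at 23 nl, plates briefly spun, and incubated 2 h at ambient temperature. Inhibition of VDR–SRC2-3 peptide binding is read by fluorescence polarization.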
BAZ2B inh – blocks human BAZ2B. Q9UIF8. AlphaScreen BAZ2B-H3K14Ac peptide displacement. Potency, µM (titrated, usually from 114 µM), for the others: top-dose activity change, negative = inhibition, hits mostly inhibitors. 4.4% of 360,000 active. AID 504333; also: % is scaled to controls: 0 for no effect and ±100 for the full control effect; nearly all actives have a fitted effect of over 60% in size
Target sequence (Q9UIF8 whole entry, looked up): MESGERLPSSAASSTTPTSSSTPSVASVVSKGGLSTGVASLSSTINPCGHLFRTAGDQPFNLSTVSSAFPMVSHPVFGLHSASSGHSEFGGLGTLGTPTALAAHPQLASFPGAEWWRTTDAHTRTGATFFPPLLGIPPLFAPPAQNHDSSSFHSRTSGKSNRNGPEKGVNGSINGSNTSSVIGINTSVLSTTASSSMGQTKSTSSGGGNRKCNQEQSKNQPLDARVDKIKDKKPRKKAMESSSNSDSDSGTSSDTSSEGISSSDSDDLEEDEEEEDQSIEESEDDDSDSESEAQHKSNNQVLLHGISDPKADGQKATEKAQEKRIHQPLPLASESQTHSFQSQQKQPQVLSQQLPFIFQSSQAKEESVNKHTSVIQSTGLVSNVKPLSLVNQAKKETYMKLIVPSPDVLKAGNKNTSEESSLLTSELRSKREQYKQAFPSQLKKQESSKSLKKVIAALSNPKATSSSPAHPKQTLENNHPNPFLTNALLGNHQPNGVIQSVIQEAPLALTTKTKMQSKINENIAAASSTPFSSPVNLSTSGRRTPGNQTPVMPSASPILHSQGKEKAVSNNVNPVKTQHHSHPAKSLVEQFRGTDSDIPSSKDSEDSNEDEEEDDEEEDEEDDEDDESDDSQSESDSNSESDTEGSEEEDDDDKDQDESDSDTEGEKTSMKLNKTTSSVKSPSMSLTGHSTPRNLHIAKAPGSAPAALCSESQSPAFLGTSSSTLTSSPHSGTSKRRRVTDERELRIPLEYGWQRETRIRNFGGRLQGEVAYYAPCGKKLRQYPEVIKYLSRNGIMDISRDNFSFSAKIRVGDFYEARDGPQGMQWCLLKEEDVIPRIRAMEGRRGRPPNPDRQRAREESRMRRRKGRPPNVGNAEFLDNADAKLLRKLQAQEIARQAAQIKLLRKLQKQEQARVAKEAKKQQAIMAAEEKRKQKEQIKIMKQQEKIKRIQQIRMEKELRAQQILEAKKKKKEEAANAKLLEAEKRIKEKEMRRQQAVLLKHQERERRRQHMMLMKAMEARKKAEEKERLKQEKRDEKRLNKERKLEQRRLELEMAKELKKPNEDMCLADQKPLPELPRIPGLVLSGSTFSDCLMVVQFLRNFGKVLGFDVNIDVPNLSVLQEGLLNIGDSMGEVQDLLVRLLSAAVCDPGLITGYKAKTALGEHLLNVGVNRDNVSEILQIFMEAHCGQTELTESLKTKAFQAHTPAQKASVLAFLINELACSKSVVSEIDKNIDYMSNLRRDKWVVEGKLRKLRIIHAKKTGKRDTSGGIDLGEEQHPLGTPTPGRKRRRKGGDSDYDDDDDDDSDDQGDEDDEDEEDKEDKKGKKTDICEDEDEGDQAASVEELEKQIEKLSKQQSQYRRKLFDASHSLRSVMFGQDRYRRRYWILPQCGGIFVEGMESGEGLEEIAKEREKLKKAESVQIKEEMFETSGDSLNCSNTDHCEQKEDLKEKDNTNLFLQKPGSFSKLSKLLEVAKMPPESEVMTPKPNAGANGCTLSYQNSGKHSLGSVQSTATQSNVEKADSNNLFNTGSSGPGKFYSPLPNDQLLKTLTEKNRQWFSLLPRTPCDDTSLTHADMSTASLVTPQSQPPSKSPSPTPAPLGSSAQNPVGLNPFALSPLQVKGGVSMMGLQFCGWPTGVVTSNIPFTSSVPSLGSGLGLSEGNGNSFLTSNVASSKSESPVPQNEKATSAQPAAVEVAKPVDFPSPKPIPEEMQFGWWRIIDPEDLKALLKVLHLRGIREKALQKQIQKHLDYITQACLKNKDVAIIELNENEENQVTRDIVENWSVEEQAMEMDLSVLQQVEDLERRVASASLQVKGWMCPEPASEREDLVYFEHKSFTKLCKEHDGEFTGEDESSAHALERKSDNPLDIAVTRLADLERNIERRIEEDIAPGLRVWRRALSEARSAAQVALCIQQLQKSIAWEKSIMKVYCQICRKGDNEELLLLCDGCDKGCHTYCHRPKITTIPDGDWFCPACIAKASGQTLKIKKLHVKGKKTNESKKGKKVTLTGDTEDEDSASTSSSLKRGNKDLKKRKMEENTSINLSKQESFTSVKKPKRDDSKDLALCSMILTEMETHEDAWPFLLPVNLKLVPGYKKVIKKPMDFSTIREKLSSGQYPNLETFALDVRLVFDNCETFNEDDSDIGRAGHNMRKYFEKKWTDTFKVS
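AlphaScreen displacement: compounds (up to 110uM) incubated 30 min at room temperature with a preformed 50 nM BAZ2B/50 nM biotinylated H3K14Ac peptide complex in PBS pH 7.4 with Tween-20. Donor and acceptor beads at 10 ug/mL final added, 20 min light-protected before reading.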
JMJD2A Tudor inh – JMJD2A Tudor domain (human) inhibition | O75164 | AlphaScreen JMJD2A-Tudor / H3K4me3 peptide binding | Potency, µM (top dose mostly 114 µM), without a hit: at the top dose activity change, negative = inhibition, hits mostly inhibitors | 4.4% of 390,000 active | AID 504339; also: % is scaled to controls: 0 for no effect and ±100 for the full control effect; nearly all actives have a fitted effect of over 50% in size
Active calls of the source: *; ? = inconclusive; . = no result given; ! = not confirmed by another sample; [ ] = another dose, or the depositor's remark. Sampled rows, rich in hits. Any-hit rate of the full collection: about 11%. Calls follow the shape of the dose curve; as a rule, active = well fitted curve in the direction sought with a large enough effect; inconclusive = small, poorly fitted or top-dose-only effect, or another doubt; inactive = no such curve, though single readings can be large; an effect the other way counts as inactive or inconclusive. Potency is read from the fitted curve at half-maximal effect.

SMILES	G9a block	PLK1 PBD inh	HP1b chromo inh	VDR inhibitor	BAZ2B inh	JMJD2A Tudor inh
CC(=O)N1CCc2[nH]c3ccc(C)cc3c2C1	25%[2.33 µM]	?	1%	4%	56µM*	-30%
CCN1CCCC1CNC(=O)c1ccc2c(c1)NC(=O)/C(=C\c1ccccc1Cl)S2 (stereo not drawn)	.	-2%	.	.	.	.
COc1cc(/C=C2\SC(=O)NC2=O)ccc1Oc1ccc([N+](=O)[O-])cc1[N+](=O)[O-]	10µM*	21µM*	?	?	45µM*	35µM*
O=C1CC(c2nc3ccccc3n2Cc2c(F)cccc2Cl)CN1c1cccc(C(F)(F)F)c1 (stereo not drawn)	-1%[59 µM]	.	23%	-8%	-15%	-5%
CN(C)C(=O)c1ccc(-c2nccc(NCc3cccs3)n2)cc1	-37%[0.501 µM]	.	.	45µM*	.	.
CCOC(=O)N1CCN(C(=O)Cn2ncc3ccccc32)CC1	13%[59 µM]	30µM*	-6%	-23%	12%	79µM*
CC(=O)O[C@@]1(C(C)=O)CCC2C3C=C(Cl)C4=CC(=O)CC[C@]4(C)C3CC[C@]21C (stereo partly drawn)	-23%[2.33 µM]	.	.	?	.	.
Cc1cccc(C)c1NC(=O)Cn1cc(C(=O)C2CC2)c2ccccc21	0%[59 µM]	.	17%	-9%	-13%	-9%
CN(CC(=O)NCCc1ccc(S(N)(=O)=O)cc1)S(=O)(=O)/C=C/c1ccccc1	-10%	1%	47%	9%	6%	-7%
Nc1ccc2nc(COc3ccccc3)[nH]c2c1	?	2%	24%	-9%	?	-28%
O=c1c2ccccc2sn1-c1ccc(S(=O)(=O)N2CCCC2)cc1	.	1.1µM*	1.4µM*	?	7.1µM*	11µM*
COC(=O)c1ccc2c(=O)n(CCCN3CCCC3=O)c(=S)[nH]c2c1	-30%[12.7 µM]	-7%	27%	-5%	71µM*	?
Cc1ccccc1NC(=O)c1sc2nc(-c3cc4ccccc4oc3=O)[nH]c(=O)c2c1C	0%[59 µM]	.	47%	5%	-2%	0%
COc1ccc(NS(=O)(=O)c2ccccc2)cc1NS(=O)(=O)c1ccccc1	.	.	.	.	.	-16%
O=C(NCCc1ccc(F)cc1)Nc1ccc2c(c1)OCO2	-9%	8.4µM*	-11%	-19%	2%	-20%
COC(=O)c1sc(NC(=O)COc2ccccc2)nc1C	-6%	-13%	29%	-4%	-7%	-11%
CC1(C)COC(c2ccc3c(c2)OCO3)OC1	.	2%	6%[57 µM]	-1%	.	-8%
CC1CCN(C(=S)c2cn(Cc3ccc(F)cc3)c3ccccc23)CC1	1%	-7%	-6%	-5%	?	?
O=C(Nc1nc(-c2ccco2)c(-c2ccco2)s1)c1ccc(F)cc1F	10µM*	-12%	?	?	40µM*	?
CCOc1ccc(S(=O)(=O)Nc2ccc(O)c(Sc3ncn[nH]3)c2)cc1	22µM*	-9%	35%	-3%	12%	-2%
COc1cc(C(CC(=O)Nc2ccc(Br)cn2)N2Cc3ccccc3C2=O)cc(OC)c1OC (stereo not drawn)	-3%[59 µM]	.	44%	5%	-21%	-8%
C[C@@H](Oc1ccccc1)c1nnn(Cc2ccccc2)c1-c1c([C@@H](C)Oc2ccccc2)nnn1Cc1ccccc1	31%[59 µM]	-10%	35%	-2%	3%	-25%
Cc1cccc(Cl)c1OCCCCn1ccnc1	-19%[59 µM]	-11%	10%	23%	?	?
Nc1nc2c(ncn2[C@@H]2O[C@H](CNCC3=Cc4cc(O)ccc4OC3)[C@@H](O)[C@H]2O)c(=O)[nH]1	.	1%	.	.	.	.
CCOc1ccc(Nc2nc(-c3cccc(Cl)c3)c3c(n2)-c2ccccc2OC3)cc1	13µM*	.	-7%	-8%	-39%	?
SMILES	G9a block	PLK1 PBD inh	HP1b chromo inh	VDR inhibitor	BAZ2B inh	JMJD2A Tudor inh
COc1ccc(-c2c(C3=CCCCC3)oc3ccc(-c4ccc5c(c4)OCO5)cc23)cn1	.	-4%	20%	-9%	.	-33%
CCOC(=O)c1c(NC(=O)/C=C/C(=O)O)sc(C)c1-c1ccc(F)cc1	-36%	-14%	0%	22µM*	-13%	-18%
CCOC(=O)C1=C(CN2CCN(c3cc(C)ccc3C)CC2)NC(=O)NC1c1ccc(Cl)cc1 (stereo not drawn)	?	.	9%	-35%	.	?
COCCn1cnnc1SCC(=O)Nc1sc2c(c1C#N)CCC2	14%[2.33 µM]	-7%	10%	-10%	-4%	-21%
Cc1ccccc1OCC(=O)OCC(=O)Nc1ncc(Cl)c(C)c1Cl	15%[2.33 µM]	-26%	5%	23%	56µM*	?
CCC(=NNc1ccc([N+](=O)[O-])cc1[N+](=O)[O-])c1ccccc1	.	-1%	.	.	.	.
COc1ccc(S(=O)(=O)N(CC(=O)NC2CC3CCC2C3)c2ccccc2OC)cc1 (stereo not drawn)	-6%	27µM*	-6%	?	0%	?
Cc1cccc(N2N=C(C(=O)N3Cc4ccccc4CC3C(N)=O)CCC2=O)c1 (stereo not drawn)	.	0%	44%	-4%	.	-11%
CC1=CC(C)(C)Nc2ccccc21	6%[0.501 µM]	-2%	24%	?	50µM*!	?
COc1ccc(C(=O)OCC(N)=O)cc1[N+](=O)[O-]	11%[59 µM]	-18%	33%	-11%	3%	-11%
O=C(NC1CCCCC1)C(c1ccccc1)N1CCc2ccccc21 (stereo not drawn)	?	-7%	-7%	-2%	?	?
CCCCCCN1CC(O)=C(c2ccccc2)C1=N	8%[59 µM]	0%	15%	10%	-4%	-7%
Cc1cc(C)n2nc(SCC(=O)Nc3c(C)n(C)n(-c4ccccc4)c3=O)nc2n1	45µM*	2%	15%	8%	?	18%
CCc1ccc(N2CC(C(=O)Nc3ccc(C)c(S(=O)(=O)N4CCOCC4)c3)CC2=O)cc1 (stereo not drawn)	-70%[59 µM]	-6%	23%	1%	2%	-25%
O=C1c2ccc([N+](=O)[O-])cc2S(=O)(=O)N1Cc1ccccc1	11µM*	-8%	?	-7%	?	?
OC(CNC1CCCc2ccccc21)COc1ccc2ccccc2c1 (stereo not drawn)	10µM*	-7%	?	8%	?	-100%
Cc1ccccc1CSCC(=O)NC(=O)NCc1ccco1	45µM*	-25%	?	-12%	-99%	45µM*
CC(=O)C1=CCC(c2ccccc2)N(S(C)(=O)=O)C1 (stereo not drawn)	.	-10%	.	.	.	.
C[C@@]12CCC3[C@@](CCC4[C@@]3(C)CCC[C@@]4(C)C(=O)N3CCCCC3)(CC1=O)C2 (stereo partly drawn)	10%[0.501 µM]	-10%	31%	4%	11%	-18%
COCCn1c(=O)c(CCc2ccccc2)nc2cnc(Nc3ccccc3)nc21	10%[0.501 µM]	.	.	1%	.	.
O=[N+]([O-])c1ccccc1OCCNCc1ccccc1	7.9µM*	-3%	?	-3%	?	45µM*
COc1ccc(OC)c(C(=O)NC(CC(N)=O)c2ccc(NCCOc3ccccc3)c([N+](=O)[O-])c2)c1 (stereo not drawn)	.	-5%	-1%	-9%	?	?
